A number with no mark means an inactive call. Records with an inconclusive call do not appear. Where a call stands in place of a potency, no number is given. Calls of active or inactive are those of the source. Unless noted, calls come from the whole dose curve; as a rule, active = well fitted curve in the direction sought with a large enough effect in the repeat runs; inconclusive = weak or mixed curves; inactive = no such curve, though single readings can be large; an effect the other way counts as inactive or inconclusive.
Tests used:
[1] = qHTS assay to test for compound auto fluorescence at 535 nm (green) in HEK293 cells (AID 720680)
[2] = qHTS assay to test for compound auto fluorescence at 460 nm (blue) in HEK293 cell free culture (AID 720681)
Method in brief: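 Blue fluorescence (Ex 405/Em 460 nm, triamterene-equivalent) was read immediately after pin transfer of compound or DMSO into medium (DMEM, 10% FBS) without cells.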

[3] = qHTS assay to test for compound auto fluorescence at 535 nm (green) in HEK293 cell free culture (AID 720682)
Method in brief: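 Each library compound, or DMSO control, is added by pintool to medium alone, comprising DMEM and 10% FBS. Emission at 535 nm following 485 nm excitation is quantified against fluorescein.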

[4] = qHTS assay to test for compound auto fluorescence at 590 nm (red) in HEK293 cell free culture (AID 720683)
Method in brief: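 Red-channel autofluorescence of compounds in culture medium (DMEM, 10% FBS), no cells, measured at 540/590 nm. Rose Bengal sodium is the reference fluorophore for equivalence.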

[5] = qHTS assay to test for compound auto fluorescence at 590 nm (red) in HepG2 cell free culture (AID 720684)
Method in brief: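 Steps: dispense MEM/10% FBS medium, no cells; pin compound or DMSO vehicle; read red channel, Ex/Em 540/590 nm. Output given as Rose Bengal sodium equivalents.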

[6] = qHTS assay to test for compound auto fluorescence at 460 nm (blue) in HepG2 cell free culture (AID 720685)
Method in brief: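 Compound (23 nL) or DMSO pinned into cell-free MEM with 10% FBS; blue fluorescence read at 405/460 nm excitation/emission, expressed as auto-fluorescence equivalency to triamterene.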

[7] = qHTS assay to test for compound auto fluorescence at 535 nm (green) in HepG2 cell free culture (AID 720686)
[8] = target: Glucocorticoid receptor (Homo sapiens) (UniProt P04150); test: qHTS assay to identify small molecule agonists of the glucocorticoid receptor (GR) signaling pathway (AID 720691; active = well fitted activation curve with a large enough effect in the signal ratio in the repeat runs, not every such curve was filed as active; the % refers to the signal ratio)
Method in brief: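 Reporter read-out: fluorescence intensity following 2 h room-temperature LiveBLAzer B/G FRET substrate loading. Prior step: GR-bla HeLa cells held 4 h, then treated 18 h at 37 C.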

[9] = target: Glucocorticoid receptor (Homo sapiens) (UniProt P04150); test: qHTS assay to identify small molecule antagonists of the glucocorticoid receptor (GR) signaling pathway (AID 720692; active = well fitted inhibition curve with a large enough effect in the signal ratio in the repeat runs, not every such curve was filed as active; the % refers to the signal ratio)
Method in brief: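 Dexamethasone (5 nM final) stimulated a stably integrated GRE-beta-lactamase reporter in HeLa cells during 18 h co-incubation with compounds; signal was quantified as fluorescence intensity of B/G FRET substrate after 2 h.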

[10] = qHTS assay to identify small molecule antagonists of the glucocorticoid receptor (GR) signaling pathway - cell viability counter screen (AID 720693); note: nearly all actives have a fitted effect of over 55% in size; note: potency is the fitted concentration of half-maximal effect
[11] = qHTS assay for identifying genotoxic compounds that show differential cytotoxicity against isogenic chicken DT40 cell lines with known DNA damage response pathways - wild type cell line (AID 743012); note: nearly all actives have a fitted effect of over 60% in size; note: potency is the fitted concentration of half-maximal effect
Method in brief: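 Using parental DT40 (300 cells/well), compounds delivered in DMSO incubate 40 h at 37 C/5% CO2. CellTiter-Glo reagent then stands 30 min at room temperature, and luminescence gives cell viability.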

[12] = qHTS assay for identifying genotoxic compounds that show differential cytotoxicity against isogenic chicken DT40 cell lines with known DNA damage response pathways - Rev3 mutant cell line (AID 743014); note: nearly all actives have a fitted effect of over 55% in size; note: potency is the fitted concentration of half-maximal effect
[13] = qHTS assay to identify small molecule antagonists of the androgen receptor (AR) signaling pathway - cell viability counter screen (AID 743033; note: nearly all actives have a fitted effect of over 45% in size; note: potency is the fitted concentration of half-maximal effect)
[14] = qHTS assay to identify small molecule antagonists of the androgen receptor (AR) signaling pathway using the MDA cell line - cell viability counter screen (AID 743041; note: nearly all actives have a fitted effect of over 45% in size)
Method in brief: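 Cells were plated at 3,000 per well and left 5 h. Compounds in DMSO were then pinned in, followed by R1881. After 16 h at 37C, CellTiter-Fluor fluorescence gave viability.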

[15] = qHTS assay to test for compound auto fluorescence at 460 nm (blue) in HepG2 cells (AID 720687)
Method in brief: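 Blue-channel autofluorescence (Ex/Em 405/460 nm, triamterene-equivalent) was measured after 1 hr compound exposure at 37 C, 5% CO2. Cells were HepG2, plated overnight at 37 C in MEM plus 10% FBS.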

[16] = qHTS assay for identifying genotoxic compounds that show differential cytotoxicity against isogenic chicken DT40 cell lines with known DNA damage response pathways - Rad54/Ku70 mutant cell line (AID 743015); note: nearly all actives have a fitted effect of over 60% in size; note: potency is the fitted concentration of half-maximal effect
[17] = target: Androgen receptor (Homo sapiens) (UniProt P10275); test: qHTS assay to identify small molecule antagonists of the androgen receptor (AR) signaling pathway (AID 743035; active = well fitted inhibition curve with a large enough effect in the signal ratio in the repeat runs, not every such curve was filed as active; the % refers to the signal ratio; note: potency is the fitted concentration of half-maximal effect)
Method in brief: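 Using qHTS, AR-UAS-bla GripTite HEK293 cells received compound, then R1881, and were cultured 16 h at 37C/5% CO2 before a 2 h room-temperature LiveBLAzer B/G FRET substrate step and fluorescence measurement.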

[18] = target: Androgen receptor (Homo sapiens) (UniProt P10275); test: qHTS assay to identify small molecule agonists of the androgen receptor (AR) signaling pathway using the MDA cell line (AID 743040; note: nearly all actives have a fitted effect of over 20% in size)
Method in brief: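 Cells plated, 5 h at 37C/0% CO2; compound or DMSO pinned; 16 h at 37C; ONE-Glo added; luminescence measured after 30 min at room temperature. Reporter line: MDA-kb2 with MMTV-luciferase responsive to AR and GR.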

[19] = target: Androgen receptor (Homo sapiens) (UniProt P10275); test: qHTS assay to identify small molecule antagonists of the androgen receptor (AR) signaling pathway using the MDA cell line (AID 743042; note: nearly all actives have a fitted effect of over 55% in size; note: potency is the fitted concentration of half-maximal effect)
Method in brief: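 Antagonist mode: compounds plus R1881 agonist added to MDA-kb2 AR-luc cells, incubated 16 h at 37C. Luciferase reporter luminescence quantified, with multiplexed CellTiter-Fluor readout for cell viability.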

[20] = target: Androgen receptor (Homo sapiens) (UniProt P10275); test: qHTS assay to identify small molecule agonists of the androgen receptor (AR) signaling pathway (AID 743036; active = well fitted activation curve with a large enough effect in the signal ratio in the repeat runs, with a control signal flat, not every such curve was filed as active; the % refers to the signal ratio)
Method in brief: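 Following a 4 h settling period, AR-UAS-bla HEK293 cells were dosed with compounds for 16 h at 37C. A 2 h room-temperature incubation with LiveBLAzer B/G FRET substrate preceded the fluorescence measurement.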

Chain of Androgen receptor (Homo sapiens) (P10275 whole entry, looked up): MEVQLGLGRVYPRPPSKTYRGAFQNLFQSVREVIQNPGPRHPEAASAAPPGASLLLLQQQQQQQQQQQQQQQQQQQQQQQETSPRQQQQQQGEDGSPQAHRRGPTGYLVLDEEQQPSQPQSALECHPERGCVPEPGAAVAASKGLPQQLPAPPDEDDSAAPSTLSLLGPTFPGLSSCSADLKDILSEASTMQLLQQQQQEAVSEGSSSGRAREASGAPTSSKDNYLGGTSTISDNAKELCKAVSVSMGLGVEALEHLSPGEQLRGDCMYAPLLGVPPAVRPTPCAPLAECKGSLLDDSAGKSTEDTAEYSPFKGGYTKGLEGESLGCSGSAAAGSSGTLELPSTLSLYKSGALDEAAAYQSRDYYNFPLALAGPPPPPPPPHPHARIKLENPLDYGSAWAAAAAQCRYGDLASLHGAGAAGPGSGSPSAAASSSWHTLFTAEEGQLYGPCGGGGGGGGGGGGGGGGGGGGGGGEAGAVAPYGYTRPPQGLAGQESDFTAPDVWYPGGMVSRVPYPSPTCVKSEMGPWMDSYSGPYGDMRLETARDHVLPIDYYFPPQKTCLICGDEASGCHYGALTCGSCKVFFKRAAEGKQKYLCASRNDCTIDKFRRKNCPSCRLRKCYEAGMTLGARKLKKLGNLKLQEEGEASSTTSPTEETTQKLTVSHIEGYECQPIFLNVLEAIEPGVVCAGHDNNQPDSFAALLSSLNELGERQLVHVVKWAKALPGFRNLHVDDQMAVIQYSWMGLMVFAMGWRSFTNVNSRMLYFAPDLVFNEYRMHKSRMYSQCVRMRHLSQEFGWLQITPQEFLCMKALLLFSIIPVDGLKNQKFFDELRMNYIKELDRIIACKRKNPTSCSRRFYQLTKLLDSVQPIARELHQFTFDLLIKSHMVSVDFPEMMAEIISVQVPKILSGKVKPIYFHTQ
Chain of Glucocorticoid receptor (Homo sapiens) (P04150 whole entry, looked up): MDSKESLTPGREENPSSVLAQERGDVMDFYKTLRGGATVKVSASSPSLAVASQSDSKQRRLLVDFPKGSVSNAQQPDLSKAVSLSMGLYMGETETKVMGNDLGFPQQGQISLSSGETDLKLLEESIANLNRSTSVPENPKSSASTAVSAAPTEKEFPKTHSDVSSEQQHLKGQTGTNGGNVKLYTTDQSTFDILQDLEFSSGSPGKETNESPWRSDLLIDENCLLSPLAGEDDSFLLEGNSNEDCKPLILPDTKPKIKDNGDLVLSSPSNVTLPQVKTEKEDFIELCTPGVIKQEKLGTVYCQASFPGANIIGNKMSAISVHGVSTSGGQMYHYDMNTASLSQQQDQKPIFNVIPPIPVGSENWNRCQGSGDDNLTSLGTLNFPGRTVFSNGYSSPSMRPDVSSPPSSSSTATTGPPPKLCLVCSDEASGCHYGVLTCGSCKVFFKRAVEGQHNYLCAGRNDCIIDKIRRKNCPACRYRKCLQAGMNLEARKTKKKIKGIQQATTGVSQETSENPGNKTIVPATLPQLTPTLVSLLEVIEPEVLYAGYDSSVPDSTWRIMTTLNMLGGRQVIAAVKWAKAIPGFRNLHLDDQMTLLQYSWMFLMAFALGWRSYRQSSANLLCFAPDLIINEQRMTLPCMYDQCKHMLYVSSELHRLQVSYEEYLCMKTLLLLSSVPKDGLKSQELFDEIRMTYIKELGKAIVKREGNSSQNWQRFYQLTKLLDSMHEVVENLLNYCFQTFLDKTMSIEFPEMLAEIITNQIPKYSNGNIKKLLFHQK

In the case of `CC(=O)OCC[N+](C)(C)C`, the outcome [1] was “inactive”, the Potency [2] was “inactive” and the outcome [3] was “inactive”. The outcome [4] was “inactive”, the outcome [5] was “inactive” and the Potency [6] was “inactive”. The outcome [7] was “inactive”, the Potency [8] was “inactive” and the Potency [9] was “inactive”. For the same compound, the Potency [10] was “inactive”, the Potency [11] was “inactive” and the Potency [12] was “inactive”. The Potency [13] was “inactive” and the Potency [14] was “inactive”.
For `C=C(C)C(=O)OCCOCCOC(=O)C(=C)C`, the outcome [1] was “inactive”, the Potency [2] was “inactive” and the outcome [3] was “inactive”. The outcome [4] was “inactive”, the outcome [5] was “inactive” and the Potency [6] was “inactive”. The outcome [7] was “inactive”, the Potency [15] was “inactive” and the Potency [11] was “inactive”. For the same compound, the Potency [16] was “inactive”, the Potency [13] was “inactive” and the Potency [14] was “inactive”.
In the case of `O=C(O)CCc1nc(-c2ccccc2)c(-c2ccccc2)o1`, the outcome [1] was “inactive”, the Potency [2] was “inactive” and the outcome [3] was “inactive”. For the same compound, the outcome [4] was “inactive”, the outcome [5] was “inactive” and the Potency [6] was “inactive”. The outcome [7] was “inactive”, the Potency [8] was “inactive” and the Potency [9] was “inactive”. For the same compound, the Potency [10] was “inactive”, the Potency [11] was “inactive” and the Potency [16] was “inactive”. For the same compound, the Potency [13] was “inactive” and the Potency [14] was “inactive”.
In the case of `O=C1c2ccccc2C(=O)C1c1ccc(Br)cc1`, the outcome [1] was “inactive”, the Potency [2] was “inactive” and the outcome [3] was “inactive”. The outcome [4] was “inactive”, the outcome [5] was “inactive” and the Potency [6] was “inactive”. The outcome [7] was “inactive”, the Potency [15] was “inactive” and the Potency [10] was “inactive”. For the same compound, the Potency [11] was “inactive”, the Potency [16] was “inactive” and the Potency [13] was “inactive”. For the same compound, the Potency [17] was “inactive”, the outcome [18] was “inactive” and the Potency [14] was “inactive”. For the same compound, the Potency [19] was “inactive”.
For `CCCCCCCCCCCCCCN(CCO)CCO`, the outcome [1] was “inactive”, the Potency [2] was “inactive” and the outcome [3] was “inactive”. For the same compound, the outcome [4] was “inactive”, the outcome [5] was “inactive” and the Potency [6] was “inactive”. For the same compound, the outcome [7] was “inactive”, the Potency [15] was “inactive” and the Potency [11] was 2.43 µM (active). The Potency [12] was 1.09 µM (active), the Potency [16] was 2.43 µM (active) and the Potency [13] was 43.6 µM (active). For the same compound, the Potency [14] was “inactive”.
In the case of `CCCCCCCCC(CCCCCC)C(=O)O` (configuration not stated), the outcome [1] was “inactive”, the Potency [2] was “inactive” and the outcome [3] was “inactive”. The outcome [4] was “inactive”, the outcome [5] was “inactive” and the Potency [6] was “inactive”. The outcome [7] was “inactive”, the Potency [15] was “inactive” and the Potency [11] was “inactive”. For the same compound, the Potency [13] was “inactive” and the Potency [14] was “inactive”.
In the case of `O=C1Cc2ccccc2N1c1c(Cl)cccc1Cl`, the outcome [1] was “inactive”, the Potency [2] was “inactive” and the outcome [3] was “inactive”. The outcome [4] was “inactive”, the outcome [5] was “inactive” and the Potency [6] was “inactive”. For the same compound, the outcome [7] was “inactive”, the Potency [15] was “inactive” and the Potency [11] was 24.3 µM (active). For the same compound, the Potency [12] was 34.4 µM (active), the Potency [16] was 27.3 µM (active) and the Potency [17] was 54.9 µM (active). The outcome [18] was “inactive”, the Potency [14] was “inactive” and the Potency [19] was 61.1 µM (active).
For `O=C1CCCCCCCCCCOCCCCO1`, the outcome [1] was “inactive”, the Potency [2] was “inactive” and the outcome [3] was “inactive”. The outcome [4] was “inactive”, the Potency [6] was “inactive” and the outcome [7] was “inactive”. The Potency [15] was “inactive”, the Potency [8] was “inactive” and the Potency [11] was “inactive”. For the same compound, the Potency [14] was “inactive”.
With `Cc1c(C)c2c(c(C)c1OC(=O)CCC(=O)OCCO)CC[C@@](C)(CCC[C@H](C)CCC[C@H](C)CCCC(C)C)O2` the outcome [1] was “inactive”, the Potency [2] was “inactive” and the outcome [3] was “inactive”. The outcome [4] was “inactive”, the outcome [5] was “inactive” and the Potency [6] was “inactive”. For the same compound, the outcome [7] was “inactive”, the Potency [11] was 11.9 µM (active) and the Potency [16] was 11.9 µM (active). For the same compound, the Potency [13] was “inactive”.
For `CCCCOc1ccc(OCCCN2CCOCC2)cc1`, the fluorescence, % of fluorescein [1] was 0.0257% [at 18.6 µM], the fluorescence, % of fluorescent control [2] was -0.123% [at 18.6 µM] and the activity change [3] was 0.0858% [at 18.6 µM]. The fluorescence, % of fluorescent control [4] was -0.046% [at 18.6 µM], the fluorescence, % of fluorescent control [6] was -0.102% [at 18.6 µM] and the fluorescence, % of fluorescein control [7] was -0.0254% [at 18.6 µM]. For the same compound, the fluorescence, % of fluorescent control [15] was -0.0756% [at 18.6 µM], the Potency [10] was “inactive” and the Potency [11] was 2.54 µM (active). For the same compound, the Potency [16] was 2.27 µM (active), the Potency [13] was “inactive” and the Potency [14] was “inactive”.
Work on `C[C@@H](CN(C)C)CN1c2ccccc2Sc2ccccc21` yielded a fluorescence, % of fluorescein [1] of -0.0143% [at 18.6 µM], a fluorescence, % of fluorescent control [2] of 0.0136% [at 18.6 µM] and an activity change [3] of -0.0963% [at 18.6 µM]. It also gave a fluorescence, % of fluorescent control [4] of 0.012% [at 18.6 µM], a fluorescence, % of fluorescent control [6] of 0.0401% [at 18.6 µM] and a fluorescence, % of fluorescein control [7] of -0.0052% [at 18.6 µM]. For the same compound, the fluorescence, % of fluorescent control [15] was -0.0799% [at 18.6 µM], the Potency [8] was “inactive” and the Potency [10] was “inactive”. The Potency [11] was 11.4 µM (active), the Potency [12] was 11.4 µM (active) and the Potency [16] was 11.4 µM (active). For the same compound, the Potency [14] was “inactive”.
For `C[C@@H](O[C@H]1OCCN(Cc2n[nH]c(=O)[nH]2)[C@H]1c1ccc(F)cc1)c1cc(C(F)(F)F)cc(C(F)(F)F)c1`, the outcome [1] was “inactive”, the Potency [2] was “inactive” and the outcome [3] was “inactive”. The outcome [4] was “inactive”, the Potency [6] was “inactive” and the outcome [7] was “inactive”. The Potency [15] was “inactive”, the Potency [10] was 21.3 µM (active) and the Potency [11] was 23.7 µM (active). The Potency [16] was 23.7 µM (active), the outcome [20] was “inactive” and the outcome [18] was “inactive”.
For `CCOC(=O)c1ccc(I)cc1`, the outcome [1] was “inactive”, the Potency [2] was “inactive” and the outcome [3] was “inactive”. The outcome [4] was “inactive”, the Potency [6] was “inactive” and the outcome [7] was “inactive”. The Potency [15] was “inactive”, the Potency [10] was “inactive” and the Potency [11] was “inactive”. For the same compound, the Potency [16] was “inactive”, the Potency [13] was “inactive” and the Potency [14] was “inactive”.
In the case of `c1ccc2c(c1)CCc1ccccc1N2`, the outcome [1] was “inactive”, the Potency [2] was “inactive” and the outcome [3] was “inactive”. For the same compound, the outcome [4] was “inactive”, the Potency [6] was “inactive” and the outcome [7] was “inactive”. The Potency [15] was “inactive”, the Potency [10] was “inactive” and the Potency [11] was “inactive”.
For `CCOC(=O)c1ccccc1C(=C1C=C(Br)C(=O)C(Br)=C1)c1cc(Br)c(O)c(Br)c1`, the outcome [1] was “inactive”, the Potency [2] was “inactive” and the outcome [3] was “inactive”. For the same compound, the outcome [4] was “inactive”, the Potency [6] was “inactive” and the outcome [7] was “inactive”. The Potency [11] was “inactive”, the Potency [12] was “inactive” and the Potency [13] was “inactive”.
